Results: the supplement of paper PMC7380943

system: CLZ3 (HCA2 human fibroblast dual HR-NHEJ reporter); experiment: HR repair efficiency (tdTomato+ cells) relative to control (log10 fold); higher = more homologous recombination; conditions: 5 µM; doxycycline 0.5 ug/mL
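Further: compound given one day before doxycycline, which switches on I-SceI endonuclease expression to create double-strand breaks within the integrated reporter.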

Going from O=C(O)C(O)Cc1ccc(O)c(O)c1 (configuration not stated) [Sodium Danshensu] to COc1cc(CCC(C)=O)ccc1O [Zingerone], the “HR repair efficiency (log10)” value rises from 0.0346 to 0.257.

Compared with COc1cc(CNC(=O)CCCCCCC(C)C)ccc1O [Dihydrocapsaicin], CCCCCCC[C@H](O)CC(=O)CCc1ccc(O)c(OC)c1 [8-Gingerol] is higher in “HR repair efficiency (log10)” value: -0.256 for the first, 0.0341 for the second.

First: NC(=O)c1cccnc1 [Nicotinamide]
Second: COc1cc2ccc(=O)oc2cc1O [Scopoletin]
The “HR repair efficiency (log10)” value of the first is higher: 0.186 for the first, -0.177 for the second.

COc1ccc(-c2cc(=O)c3c(OC)c(OC)c(OC)c(OC)c3o2)cc1 [Tangeretin] and O=c1oc2c(O)c(O)cc3c(=O)oc4c(O)c(O)cc1c4c23 [Ellagic Acid] are within 0.2 log units of each other in “HR repair efficiency (log10)” value: -0.0674 for the first, -0.174 for the second.

CCCCC[C@H](O)CC(=O)CCc1ccc(O)c(OC)c1 [6-Gingerol] and COc1cc(C[C@@H](CO[C@@H]2O[C@H](CO)[C@@H](O)[C@H](O)[C@H]2O)[C@H](CO[C@@H]2O[C@H](CO)[C@@H](O)[C@H](O)[C@H]2O)Cc2ccc(O)c(OC)c2)ccc1O [Secoisolariciresinol Diglycoside] are within 0.2 log units of each other in “HR repair efficiency (log10)” value: 0.0839 for the first, 0.0805 for the second.

CC1(C)O[C@H]2CC(=O)OC[C@]23[C@H]2CC[C@@]4(C)[C@H](c5ccoc5)OC(=O)[C@H]5O[C@]54[C@]2(C)C(=O)C[C@@H]13 [Limonin] and CC(=O)O[C@@H]1CC[C@@]2(C)[C@@H](CC[C@]3(C)[C@@H]2C(=O)C=C2[C@@H]4[C@@H](C)[C@H](C)CC[C@]4(C)CC[C@]23C)[C@@]1(C)C(=O)O [3-Acetyl-11-Keto-Beta-Boswellic Acid] are within 0.2 log units of each other in “HR repair efficiency (log10)” value: -0.00925 for the first, -0.0515 for the second.

C=C(C(=O)O)[C@@H]1CC[C@@H](C)[C@@H]2CCC(C)=C[C@@H]21 [Artemisinic acid] and C[C@H](CCC(=O)O)[C@H]1CC[C@H]2[C@@H]3CC[C@@H]4C[C@H](O)CC[C@]4(C)[C@H]3C[C@H](O)[C@]12C [Deoxycholic acid] are within 0.2 log units of each other in “HR repair efficiency (log10)” value: 0.116 for the first, 0.0026 for the second.

First: C[C@@H]1CCCCCCCCCCCCC(=O)C1 [Muscone]
Second: C[C@@H]1O[C@@H](O[C@H]2[C@H](Oc3cc(O)c(C(=O)CCc4ccc(O)cc4)c(O)c3)O[C@H](CO)[C@@H](O)[C@@H]2O)[C@H](O)[C@H](O)[C@H]1O
The “HR repair efficiency (log10)” value of the first is higher: 0.229 for the first, -0.0118 for the second.

In the case of COC(=O)C1=CO[C@@H](O[C@@H]2O[C@H](CO[C@@H]3O[C@H](CO)[C@@H](O)[C@H](O)[C@H]3O)[C@@H](O)[C@H](O)[C@H]2O)[C@@H]2C(CO)=CC[C@H]12 [Genipin 1-Gentiobioside], the “HR repair efficiency (log10)” value is reported as 0.0278.
